Compound activity as filed in PubChem.
GIRK2 activator: Activators of human GIRK2-containing channels | P48051 | HEK293 GIRK2/NPY4 cells, thallium flux fluorescence | activation (% efficacy), % for hits at 37.5 µM | 34,000 tested, under 10 active | AID 1259324;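 active means primary screen hit, no activity in plain HEK293 cells, and in GIRK2-only cells above 5% efficacy rising with concentration; inactive means the rest, including fluorescent compounds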;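 further: efficacy is normalized control-subtracted fluorescence 15 s after thallium addition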
AMPAR-TARP mod: GluA2-stargazin AMPA receptor complex modulation | HEK293 GluA2+stargazin, membrane potential dye (FDSS), glutamate EC50; hits were called plate by plate, in both directions | AID 1259245 | calls only at 30 µM | actives 3.5% (n = 40,000) | O88602+P19491;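 active means any of four per-well response measures lying three or more SD from its plate-wide compound average, in either direction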
Each line names hits and unclear results; the compound was inactive in the other large screens. The sample as a whole holds a higher share of hits than the screen did.

COc1cccc(C(CNC(=O)C(=O)NCc2cccs2)N2CCOCC2)c1 (centres undefined)	none
CC1(C)CC(=O)C2=C(C1)NC1=C(C(=O)CC(C)(C)C1)C2c1cccs1	none
COc1cc(C(=O)Nc2noc3ncccc23)cc(OC)c1OC	none (no result: AMPAR-TARP mod)
Cc1cccc(N2CCN(S(=O)(=O)c3ccc(C)c(C)c3C)CC2)c1C	none (no result: GIRK2 activator)
CCc1ccc(S(=O)(=O)NCCCn2nc(-c3ccccc3)ccc2=O)s1	none
Cc1cc(NC(=O)c2ccc(-c3ccccc3)cc2)n(C(C)C)n1	none (no result: AMPAR-TARP mod)
Cc1cc(C(=O)Nc2nc3c(Cl)c(Cl)ccc3s2)on1	none
COCC(=O)N1CCCc2ccc(NC(=O)c3cn(C)nc3OC)cc21	none
O=C(Nc1nc(-c2cccnc2)cs1)C1CCN(S(=O)(=O)c2cccs2)CC1	none (no result: GIRK2 activator)
COc1ccccc1-c1ccc(N2CCC(C(=O)N3CCN(c4ccccc4OC)CC3)CC2)nn1	none
Cc1cc(C(=O)N2CCN(Cc3nnnn3-c3ccc(F)c(F)c3)CC2)no1	none
COc1ccc(CCNC(=O)CC2CCCCN2S(=O)(=O)c2ccc(Cl)cc2)cc1OC (centres undefined)	AMPAR-TARP mod active (no result: GIRK2 activator)
CCOc1ccccc1-n1nnnc1SCC(=O)Nc1ccccc1C	none
COc1ccccc1NC(=O)Cn1cnc(-c2cccs2)cc1=O	none
Cc1ccc(S(=O)(=O)c2c(C)nn(C(C)(C)C)c2OC(=O)c2ccccc2C)cc1	none (no result: GIRK2 activator)
CCOC(=O)C1CCN(C(=S)Nc2ccccc2OC)CC1	AMPAR-TARP mod active (no result: GIRK2 activator)
COc1ccc(-c2nn(C)c(=O)c3ccccc23)cc1CNC(=O)COc1cccc(C)c1	AMPAR-TARP mod active (no result: GIRK2 activator)
C=CCn1c(N2CCN(CC(=O)OC)CC2)nc2c1c(=O)[nH]c(=O)n2C	none (no result: GIRK2 activator)
CCc1ccccc1NC(=O)CN(c1ccc(C)cc1)S(=O)(=O)c1ccsc1C(=O)OC	AMPAR-TARP mod active
COc1ccc(OCC(=O)Nc2ccc3c(c2)N(C(=O)C(C)(C)C)CC3)cc1	none
COc1ccc(N(CC(O)CNCCC(C)C)S(=O)(=O)c2ccc(C)cc2)cc1 (centres undefined)	AMPAR-TARP mod active (no result: GIRK2 activator)
COc1c2c(cc3c1C(CC(=O)c1ccccc1)N(C)CC3)OCO2 (centres undefined)	AMPAR-TARP mod active (no result: GIRK2 activator)
COc1ccccc1CNC(=O)CC1CCCCN1S(=O)(=O)c1ccccc1 (centres undefined)	none (no result: GIRK2 activator)
Cn1nc(-c2ccccc2)cc1C(=O)Nc1cccc(-c2cnc3n2CCC3)c1	AMPAR-TARP mod active
Cc1ccc(NC(=O)C(=O)N2CCN(c3cccc(Cl)c3)CC2)c([N+](=O)[O-])c1	none (no result: GIRK2 activator)
COc1ccc(-n2nnnc2SC(C)C(=O)Nc2ccccc2OC)cc1 (centres undefined)	AMPAR-TARP mod active (no result: GIRK2 activator)
O=C(c1ccc(S(=O)(=O)N2CCOCC2)cc1)N(C(=O)N1CCCCC1)c1ccc(Cl)cc1	none (no result: GIRK2 activator)
CC(=O)Nc1cccc(NC(=O)Cc2csc(NC(=O)C3CCC(=O)N3)n2)c1 (centres undefined)	none
O=C(Nc1cccc([N+](=O)[O-])c1)c1ccc(=O)n(Cc2cccc([N+](=O)[O-])c2)c1	none
COc1cccc(C(=O)NCCS(=O)(=O)NC(C)(C)C)c1	none (no result: GIRK2 activator)
COc1ccc(C(CNC(=O)c2ccccc2Br)N2CCOCC2)cc1 (centres undefined)	AMPAR-TARP mod active
CCS(=O)(=O)c1ccc(CC(=O)Nc2nnc(-c3cc(C)n(C)n3)o2)cc1	none
O=C(Cn1nc2c(c1NC(=O)c1cccs1)CSC2)NCC1CCCO1 (centres undefined)	none
CNC(=O)C1Cc2ccccc2N1C(=O)c1c(F)cccc1Cl (centres undefined)	none
O=C(Oc1ccccc1OC(=O)N1CCOCC1)N1CCOCC1	AMPAR-TARP mod active (no result: GIRK2 activator)
COc1ccc(S(=O)(=O)Nc2nc(CCC(=O)NC(C)C)cs2)cc1	none
Cc1ccc(Cn2cc(C(=O)Nc3ccc(F)cc3F)ccc2=O)cc1	none
Cc1noc(C)c1CCC(=O)NCCn1nc(-n2cccn2)ccc1=O	none (no result: AMPAR-TARP mod)
CC(C)c1ccc(NC(=O)C(=O)NCC2CCN(C(=O)c3ccccc3F)CC2)cc1	none
COc1ccc(S(=O)(=O)CC(=O)N(Cc2ccccc2)Cc2ccccc2)cc1	none
O=C(c1ccc(=O)[nH]n1)N1CCc2ccccc21	none
CC(C)C(=O)N1CCC2(CC1)NC(=O)N(CCOc1ccccc1)C2=O	none
Cc1cc(=O)n(CC(=O)Nc2nc3ccccc3[nH]2)cn1	none
CCOc1ccc(C(=O)NCC(C)(O)CCSC)cc1OCC (centres undefined)	none
Cn1nc(NC(=O)Cn2cnc3ccccc32)c2c1NC(=O)CC2c1cccs1 (centres undefined)	none
C=CCN1CC(c2nc3ccccc3n2CC(O)COc2c(C)cccc2C)CC1=O (centres undefined)	AMPAR-TARP mod active
COc1ccc(C(CNC(=O)C(=O)NCc2ccccc2)N2CCOCC2)cc1 (centres undefined)	none
CN1CCN(c2nc3c(c(=O)n(C)c(=O)n3C)n2CC(O)COc2ccccc2)CC1 (centres undefined)	AMPAR-TARP mod active (no result: GIRK2 activator)
COc1cccc2sc(NC(=O)c3cc(C)n(C)n3)nc12	AMPAR-TARP mod active
COc1ccc(N(Cc2cccc(C)c2)S(=O)(=O)c2ccc3nncn3c2)cc1	AMPAR-TARP mod active
O=C(Nc1cccc(C(F)(F)F)c1)c1ccc(=O)n(Cc2cccc(Cl)c2)c1	none
COc1ccc(-c2noc(C3CCN(S(=O)(=O)c4ccc(C)cc4)CC3)n2)cc1	AMPAR-TARP mod active
O=C(Nc1ccc(F)cc1F)c1ccc(=O)n(Cc2ccc(C(F)(F)F)cc2)c1	AMPAR-TARP mod active
